Rows were chosen to be rich in hits. Some 2.3% of all compounds tested hit in one or more screens of this group.
ERp5 block: ERp5 (human) disulfide isomerase inhibition; inhibition, % at 9.99 µM; Q15084; ERp5 insulin aggregation, absorbance 650 nm, 90 min; 350,000 tested, 0.05% active;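 active = mean replicate inhibition above about 25%, with every replicate also reaching it, limit read from the data, passing the limit was not always enough; inconclusive = only one of those two criteria met; inactive = neither criterion met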
SIRT5 block: inhibitors of human sirtuin-5 desuccinylase; Purified SirT5, succinyl-peptide AMC, trypsin-coupled fluorescence; inhibition, % at 15 µM; 330,000 tested, 1.1% active; in the data active = inhibition above about 15%; inconclusive = no clear call, values can overlap the other calls
PDI inh: PDI (human) enzyme inhibition | P07237 | inhibition, % at 10 µM | 350,000 tested, 0.052% active | PDI insulin aggregation turbidity, A650, 90 min;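 active = mean inhibition across replicates of 30% or more, whatever share of single replicates reach that level; inconclusive = mean inhibition below 30% while every single replicate reaches 30%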
Target sequence (P07237 whole entry, looked up): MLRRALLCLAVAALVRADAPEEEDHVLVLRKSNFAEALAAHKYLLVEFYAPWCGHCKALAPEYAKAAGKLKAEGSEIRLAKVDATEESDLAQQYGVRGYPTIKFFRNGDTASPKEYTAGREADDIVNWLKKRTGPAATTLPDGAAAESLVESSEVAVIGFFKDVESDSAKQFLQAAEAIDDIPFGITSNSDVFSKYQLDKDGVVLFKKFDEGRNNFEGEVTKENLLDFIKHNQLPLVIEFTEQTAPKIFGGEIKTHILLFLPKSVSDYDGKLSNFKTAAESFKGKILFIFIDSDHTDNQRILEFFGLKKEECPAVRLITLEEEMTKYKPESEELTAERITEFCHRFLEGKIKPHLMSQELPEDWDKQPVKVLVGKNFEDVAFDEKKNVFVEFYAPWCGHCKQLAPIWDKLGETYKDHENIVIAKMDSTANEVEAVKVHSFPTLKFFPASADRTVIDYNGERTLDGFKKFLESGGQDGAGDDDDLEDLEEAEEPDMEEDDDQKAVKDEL
DENV2 CPE rescue: inhibitors of DENV2 cytopathic effect. AID 651640. DENV2-infected cells, cytopathic effect rescue, plate reader. 350,000 tested, 1.7% active. CPE inhibition, % at 9.99 µM; in the data active = CPE inhibition above about 20%, passing the limit was not always enough; inconclusive = no clear call, values can overlap the other calls; tested in BHK-21 cells
Rtt109 HAT inh: blocks Candida albicans Rtt109/Vps75 acetyltransferase activity; purified Rtt109/Vps75, ThioGlo CoA-SH fluorescence, 4 h; 330,000 tested, 0.16% active; inhibition, % at 34.9 µM; Q5AAJ8;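 active = inhibition of at least 50% in every replicate; inconclusive = best replicate reaches 50% inhibition but some replicates fall short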
Large screens that a line does not name were inactive; ! = not confirmed by another sample.

CO[C@@H]1CN(C)C(=O)c2ccc(NC(=O)C3CCC3)cc2OC[C@H](C)N(Cc2ccc(F)cc2)C[C@@H]1C	none (no result: PDI inh, Rtt109 HAT inh)
CCCCCCOc1ccc(N2C(=O)CC(N3CCN(CCN=CC4C(=O)CC(C)(C)CC4=O)CC3)C2=O)cc1 (configuration not stated)	SIRT5 block 112
COc1ccc2c(CC(=O)NNC(=O)c3ccc(C)cc3)coc2c1	SIRT5 block 21
CCOC(=O)Cc1sc(N)nc1C	DENV2 CPE rescue 41
Cc1cccc(S(=O)(=O)N2C[C@H](O)COC[C@@H]3O[C@@H](CC(=O)Nc4ccc(-c5ccccc5)cc4)CC[C@H]32)c1	none (no result: ERp5 block, SIRT5 block, PDI inh, Rtt109 HAT inh)
O=S(=O)(c1ccccc1F)N1CCCCN2[C@H](CO)[C@H](c3ccc(-c4ccccc4)cc3)[C@H]2C1	DENV2 CPE rescue 34 (no result: PDI inh, Rtt109 HAT inh)
OCCNc1nc(Nc2ccccc2C(F)(F)F)nc(N2CCCC2)n1	none
CCC(=O)N(C)C[C@@H]1Oc2ncc(-c3ccc(C)cc3)cc2C(=O)N([C@@H](C)CO)C[C@@H]1C	none (no result: PDI inh, Rtt109 HAT inh)
CCC(=O)Nc1ccc2c(c1)OC[C@@H](C)N(Cc1ccncc1)C[C@@H](C)[C@H](OC)CN(C)C2=O	none (no result: PDI inh, Rtt109 HAT inh)
C[C@H](CO)N1C[C@H](C)[C@@H](CN(C)CC2CCCCC2)Oc2c(NC(=O)C3CC3)cccc2C1=O	none
COc1cc(OC)c(NS(=O)(=O)c2cc(C(=O)OCC(=O)NCC3CCCO3)ccc2OC)cc1Cl (configuration not stated)	SIRT5 block 31
C[C@H](CO)N1C[C@H](C)[C@@H](CN(C)C(=O)Cc2ccccc2)OCCCC[C@H](C)Oc2ccc(NC(=O)Nc3ccc(C(F)(F)F)cc3)cc2C1=O	none (no result: PDI inh, Rtt109 HAT inh)
COC(=O)[C@]1(Sc2ccc(OC)cc2)CC(=O)N[C@@H]1c1ccccc1	DENV2 CPE rescue 72 (no result: PDI inh, Rtt109 HAT inh)
C[C@@H]1CN([C@@H](C)CO)C(=O)c2cc(NS(=O)(=O)c3cccs3)ccc2O[C@@H](C)CCCCO[C@H]1CN(C)S(=O)(=O)c1ccc(Cl)cc1	none (no result: PDI inh, Rtt109 HAT inh)
CC(C)NC(=O)N(C)C[C@@H]1Oc2ncc(-c3ccccc3F)cc2C(=O)N([C@@H](C)CO)C[C@H]1C	DENV2 CPE rescue 23 (no result: PDI inh, Rtt109 HAT inh)
CN(C)C(=O)c1cccc(-c2ccc([C@@H]3[C@H](CO)N4C(=O)CN(C(=O)C5CCC5)C[C@@H]34)cc2)c1	none (no result: PDI inh, Rtt109 HAT inh)
COCC(=O)NC[C@H]1[C@@H](c2ccccc2)[C@@H](CO)N1C(C)=O	none (no result: PDI inh, Rtt109 HAT inh)
C[C@H](CO)N1C[C@H](C)[C@@H](CN(C)S(=O)(=O)c2ccccc2)Oc2ccc(NC(=O)Nc3ccc(C(F)(F)F)cc3)cc2CC1=O	SIRT5 block 19, DENV2 CPE rescue 65 (no result: PDI inh, Rtt109 HAT inh)
O=C(Nc1ccc(C(F)(F)F)cc1)N1C[C@@H]2N[C@H](C1)C2c1ccc(-c2ccccc2)cc1 (some centres not stated)	SIRT5 block 21! (no result: PDI inh, Rtt109 HAT inh)
CC1Cc2ccccc2N1S(=O)(=O)c1cnc(Cl)c(Br)c1 (configuration not stated)	DENV2 CPE rescue 65
COCC(=O)N(C)C[C@H]1Oc2cc(-c3cccnc3)ccc2S(=O)(=O)N([C@H](C)CO)C[C@H]1C	none (no result: PDI inh, Rtt109 HAT inh)
C[C@@H]1CN([C@H](C)CO)C(=O)c2cc(C#CCN(C)C)cnc2O[C@@H]1CN(C)Cc1cccc(C(=O)O)c1	none (no result: ERp5 block, PDI inh, DENV2 CPE rescue, Rtt109 HAT inh)
COc1cccc(CN2[C@H](CO)[C@@H](c3ccccc3)C23CN(C(=O)C2CCC2)C3)c1	SIRT5 block 24 (no result: PDI inh, Rtt109 HAT inh)
C[C@@H]1CN([C@@H](C)CO)C(=O)c2cc(NS(=O)(=O)c3ccc(F)cc3)ccc2O[C@H]1CN(C)S(=O)(=O)c1cccs1	DENV2 CPE rescue 46 (no result: PDI inh, Rtt109 HAT inh)
CC(C)CNS(=O)(=O)c1ccc(CCC(=O)NCc2cccnc2)cc1	none (no result: ERp5 block, SIRT5 block, DENV2 CPE rescue)
COCCNc1nc2cc(-c3ccc(F)cc3)sc2c(=O)n1C	none (no result: Rtt109 HAT inh)
COC(=O)c1c(CCl)noc1C(=O)NCC1CCCO1 (configuration not stated)	DENV2 CPE rescue 33
Cc1cc(C)cc(NC(=O)COC(=O)CCCC2=NS(=O)(=O)c3ccccc3N2)c1	none
C/C=C/c1ccc2c(c1)O[C@H](CN(C)C(=O)NC1CCCC1)[C@@H](C)CN([C@@H](C)CO)S2(=O)=O	none (no result: PDI inh, Rtt109 HAT inh)
C[C@H](CO)N1C[C@H](C)[C@H](CN(C)Cc2ccc(-c3ccccc3)cc2)Oc2c(NC(=O)c3ccc(-c4nccs4)cc3)cccc2C1=O	none (no result: PDI inh, Rtt109 HAT inh)
O=C(Cc1ccc(S(=O)(=O)N2CCOCC2)s1)NCC(=O)Nc1ccccc1Br	DENV2 CPE rescue 126
CCS(=O)(=O)Nc1ccc2c(c1)C(=O)N(C)[C@@H]1CC[C@@H](CC(=O)OC)O[C@H]1CO2	none (no result: PDI inh, Rtt109 HAT inh)
CO[C@H]1CN(C)C(=O)c2cc(NC(=O)c3ccc(-c4ccccc4)cc3)ccc2OC[C@H](C)NC[C@@H]1C	DENV2 CPE rescue 22.8 (no result: PDI inh, Rtt109 HAT inh)
CN1c2ccc(C#Cc3cccnc3)cc2[C@@H]2[C@@H](CCN2C(=O)C2CCC2)[C@H]1CO	none (no result: PDI inh, Rtt109 HAT inh)
CN(C)/C=C/c1oc2ccc(O)cc2c1[N+](=O)[O-]	SIRT5 block 24 (no result: Rtt109 HAT inh)
O=C(/C(=C/O)N=Nc1ccccc1)c1ccc(Cl)cc1	none
CN(C)Cc1cn(CC[C@H]2CC[C@@H](NC(=O)Nc3ccccc3F)[C@@H](CO)O2)nn1	SIRT5 block 18 (no result: PDI inh, Rtt109 HAT inh)
CCCCCCN(C(=O)CCCCCN1C(=O)NC(c2ccc(-c3ccccc3)cc2)C(C(=O)OCc2ccccc2)=C1C)C(C(=O)NCCCC)C1CCCCC1 (configuration not stated)	none (no result: SIRT5 block, PDI inh, Rtt109 HAT inh)
C#CCN1C(=O)S/C(=C/c2cc(C)n(CC)c2C)C1=O	none (no result: ERp5 block, SIRT5 block, DENV2 CPE rescue)
COc1cc(/C=N/NC(=O)c2cc(-c3ccco3)nc3ccccc23)cc(OC)c1O	DENV2 CPE rescue 30.8
C[C@@H]1CN([C@H](C)CO)C(=O)c2cc(NC(=O)Nc3cccc4ccccc34)ccc2O[C@@H](C)CCCCO[C@H]1CN(C)S(=O)(=O)c1ccccc1	none (no result: PDI inh, Rtt109 HAT inh)
COc1ccc(S(=O)(=O)N(C)C[C@@H]2OCCCC[C@@H](C)Oc3ccc(NS(=O)(=O)c4ccc(F)cc4)cc3C(=O)N([C@@H](C)CO)C[C@H]2C)cc1	SIRT5 block 21 (no result: PDI inh, Rtt109 HAT inh)
CS(=O)(=O)N1[C@@H]2Cn3c(ccc(C4=CCCCC4)c3=O)[C@H]1[C@@H](C(=O)N1CCCCC1)[C@@H]2CO	none (no result: PDI inh, Rtt109 HAT inh)
CC(O)CNc1nc2sc3c(c2c(=O)n1Cc1ccco1)CCCCC3 (configuration not stated)	DENV2 CPE rescue 29
CC(=O)[C@]12O[C@@]3(COC[C@H](c4ccccc4)N3C1=O)[C@H]1C(=O)N(c3ccccc3)C(=O)[C@H]12	none (no result: PDI inh, Rtt109 HAT inh)
COc1ccc(CN(C)C[C@@H]2OCCCC[C@H](C)Oc3ccc(NC(=O)NC4CCCCC4)cc3C(=O)N([C@H](C)CO)C[C@@H]2C)cc1	none (no result: PDI inh, Rtt109 HAT inh)
Cc1ccc(S(=O)(=O)NC(=O)c2ccc(Br)o2)cc1	SIRT5 block 35
Cn1cccc1/C=C1\SC(=Nc2ccccc2)NC1=O	none
Cc1ccc(S(=O)(=O)N[C@H]2CC[C@H](CCn3cc(-c4cccc(F)c4)nn3)O[C@@H]2CO)cc1	none (no result: PDI inh, Rtt109 HAT inh)
CO[C@H]1CN(C)C(=O)c2cc(NC(C)=O)ccc2OC[C@@H](C)N(Cc2nccs2)C[C@H]1C	none (no result: PDI inh, Rtt109 HAT inh)
COC(=O)C[C@@H]1CC[C@@H]2[C@H](COC[C@@H](O)CN2S(=O)(=O)c2ccccc2C)O1	none (no result: PDI inh, Rtt109 HAT inh)
